We go through 34 compounds from PubChem BioAssay.

Each structure is given as a SMILES string. Inconclusive results are not listed. Active and inactive are the calls of the source.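 How the source made its calls, unless noted: active means compounds killing one labelled cell type while sparing the other, by normalised counts and ratio limits, not self-fluorescent; inactive means the rest.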

In general, AC50 refers to the concentration giving half of the maximal activity seen. Usually remaining activity stands for the signal under treatment as a percentage of the control signal.

Test [1] can be described thus: modulation of C. elegans fzo-1 (AID 1259413; call rule not given here;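 further: fzo-1 mutant C. elegans worms in liquid wells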). The note with it: C. elegans fzo-1 modulator screen, mean read-out; stronger effect = higher value.
Test [2] is described as follows: viability loss in pontine glioma line – cell-based, SU-DIPG-XVII, MIPE5.0, CellTiter-Glo, qHTS, dose response (AID 1347060; cut-off not given, nearly all actives have AC50 up to about 26 µM;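 on AC50: cells exposed to compound for 48 hours before viability readout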). The note with it: CellTiter-Glo ATP luminescence. Background: ATP-based viability assays read luminescence as a measure of living cells.
Test [3] can be described thus: viability loss in pontine glioma line – cell-based, SU-DIPG-XIII, MIPE5.0, CellTiter-Glo, qHTS, dose response (AID 1347064; cut-off not given, nearly all actives have AC50 up to about 23 µM;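 on AC50: cells exposed to compound for 48 hours before the viability read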). To be noted: CellTiter-Glo ATP luminescence.
Test [4] is described as follows: viability loss in pontine glioma line – cell-based, SU-DIPG-XIII, MIPE4.0, CellTiter-Glo, qHTS, dose response (AID 1347061; cut-off not given, nearly all actives have AC50 up to about 37 µM;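 further: cells exposed to compound for 48 hours before readout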). The note with it: CellTiter-Glo ATP luminescence.
A short description of test [5]: viability loss in pontine glioma line – cell-based, JHH-DIPG-1, MIPE4.0, CellTiter-Glo, qHTS, dose response (AID 1347062; cut-off not given, nearly all actives have AC50 up to about 27 µM;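 on AC50: cells exposed to compound for two days before readout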). To be noted: JHH-DIPG-1 viability, CellTiter-Glo ATP luminescence.
The nature of test [6]: viability loss in pontine glioma line – cell-based, SU-DIPG-IV, MIPE4.0, CellTiter-Glo, qHTS, dose response (AID 1347063; cut-off not given, nearly all actives have AC50 up to about 30 µM;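 further: compound exposure lasted 48 hours before the viability readout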). To be noted: CellTiter-Glo ATP luminescence.
Test [7] can be described thus: EMT-state selective cytotoxicity in co-culture – imaging, PC-3E GFP, TEM4-18 mCherry, primary screen (AID 1345086).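 On all read-outs here: cells exposed to compound for 72 h before imaging.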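 On red/green cell ratio (normalised): normalised mesenchymal count divided by normalised epithelial count so high means epithelial killing.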 To be noted: PC-3E GFP / TEM4-18 mCherry co-culture, imaging cell counts, at 1 µM; for red/green cell ratio (normalised): actives lie on both sides, counts scaled to control wells, 1 = unselective.
Test [8] concerns Aerobactin synthetase IucA (Klebsiella pneumoniae). As to the kind of experiment: inhibition of K. pneumoniae IucA enzyme – biochemical, Tocris library, absorbance (AID 1345561; call rule not given here;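 further: 100% = enzyme without compound and 0% = no enzyme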). The note with it: purified IucA enzyme assay, absorbance (OD) read-out; stronger effect = lower value;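 tested at 8 µM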.
The mark [9] stands for this setting: measured here: epithelial PC-3E GFP cell survival.
[10] abbreviates: measured here: mesenchymal TEM4-18 mCherry cell survival.

On to `Cc1ccsc1C(=CCCN1CCC[C@@H](C(=O)O)C1)c1sccc1C`, for which the mean signal in test [1] was 213 (inactive). For the same compound, the compound was classed as inactive in test [2] and in test [3].

As to `CC(=O)[C@]1(O)Cc2c(O)c3c(c(O)c2[C@@H](O[C@H]2C[C@H](N)[C@H](O)[C@H](C)O2)C1)C(=O)c1ccccc1C3=O`, the mean signal in test [1] was 267 (inactive). The concentration at half-maximal activity (AC50) in test [2] is 0.372 µM (active); in test [4], 3.32 µM (active); in test [5] it was 0.526 µM (active); in test [6], 0.662 µM (active); in test [3], 11.8 µM (active).

Take `Cc1ccnc2c1NC(=O)c1cccnc1N2C1CC1`: the mean signal in test [1] is 208 (inactive). In addition, in test [7], the red/green cell ratio (normalised) was 0.79 (inactive). The normalised cell number worked out at 1.34 in test [7] (setting [9]) and 1.05 in test [7] (setting [10]). Also, the half-maximal activity concentration (AC50) in test [6] was 16.6 µM (active).

Regarding `CN(C/C=C/C#CC(C)(C)C)Cc1cccc2ccccc12`, the mean signal in test [1] was 221 (inactive). For the same compound, the red/green cell ratio (normalised) in test [7] is 1.03 (inactive). The results for the normalised cell number in test [7] (setting [9]) and in test [7] (setting [10]) were 1.32 and 1.37, respectively. Moreover, the compound was classed as inactive in test [4] and in test [5].

Consider `CC(=O)Oc1ccccc1C(=O)Nc1ncc([N+](=O)[O-])s1`, for which, in test [1], the mean signal was 256 (inactive). For the same compound, the red/green cell ratio (normalised) in test [7] is 0.75 (inactive). In addition, the values for the normalised cell number in test [7] (setting [9]) and in test [7] (setting [10]) were 1.31 and 0.98, respectively. The AC50 is 27 µM (active) in test [4], 38.2 µM (active) in test [5] and 34 µM (active) in test [6].

As for `CN1CCN(CCCN2c3ccccc3Sc3ccc(Cl)cc32)CC1`, the mean signal in test [1] is 253 (inactive). Moreover, the red/green cell ratio (normalised) in test [7] is 1.2 (inactive). For the same compound, the normalised cell number in test [7] (setting [9]) worked out at 0.97; in test [7] (setting [10]), 1.16. The AC50 in test [4] is 0.0105 µM (active); in test [5] it was 7.43 µM (active); in test [6], 10.5 µM (active).

As for `O=C1CC2(CCCC2)CC(=O)N1CCNCC1COc2ccccc2O1` (stereo not given), the mean signal in test [1] was 200 (inactive). The remaining activity in test [8] is 96.6% (inactive).

In the case of `CN(CCCN1c2ccccc2CCc2ccccc21)CC(=O)c1ccc(Cl)cc1`, the mean signal in test [1] is 194 (inactive). For the same compound, in test [8], the remaining activity is 113% (inactive).

As for `Cc1nc2ccc(CN(C)c3ccc(C(=O)N[C@@H](CCC(=O)O)C(=O)O)s3)cc2c(=O)[nH]1`, the mean signal in test [1] was 269 (inactive). In addition, the result in test [2], in test [5] and in test [3] was inactive.

Consider `CC(C)c1nc(CN(C)C(=O)N[C@H](C(=O)N[C@@H](Cc2ccccc2)C[C@H](O)[C@H](Cc2ccccc2)NC(=O)OCc2cncs2)C(C)C)cs1`, for which the mean signal in test [1] is 246 (inactive). Also, in test [7], the red/green cell ratio (normalised) was 1.06 (inactive). Also, the normalised cell number came to 1.14 in test [7] (setting [9]) and 1.21 in test [7] (setting [10]). Moreover, the compound was classed as inactive in test [4] and in test [5].

With `CN(C)/N=N/c1nc[nH]c1C(N)=O`, the red/green cell ratio (normalised) in test [7] was 0.71 (inactive). Besides, the normalised cell number in test [7] (setting [9]) came out at 1.47; in test [7] (setting [10]), 1.04.

Consider `Cc1ccc(NC(=O)c2ccc(CN3CCN(C)CC3)cc2)cc1Nc1nccc(-c2cccnc2)n1`, for which the mean signal in test [1] is 251 (inactive). The compound was classed as inactive in test [5] and in test [6].

For `O=C1c2ccccc2C(=O)C1c1ccccc1`, the red/green cell ratio (normalised) in test [7] was 1.05 (inactive). Further, the normalised cell number in test [7] (setting [9]) worked out at 1.09; in test [7] (setting [10]), 1.15.

As for `Cc1c(Cl)cccc1Nc1ccccc1C(=O)O`, in test [7], the red/green cell ratio (normalised) was 0.86 (inactive). Moreover, the normalised cell number in test [7] (setting [9]) was found to be 1.08; in test [7] (setting [10]) it was 0.93.

With `CCCc1ncc(C[n+]2ccccc2C)c(N)n1`, the red/green cell ratio (normalised) in test [7] is 0.95 (inactive). In addition, the normalised cell number amounted to 1.35 in test [7] (setting [9]) and 1.28 in test [7] (setting [10]).

For `CNC1(C)C2CCC(C2)C1(C)C` (stereo not given), the red/green cell ratio (normalised) in test [7] was 0.89 (inactive). The normalised cell number in test [7] (setting [9]) is 1.09; in test [7] (setting [10]) it was 0.97.

In the case of `CC(C)c1ccc2oc3nc(N)c(C(=O)O)cc3c(=O)c2c1`, the mean signal in test [1] was 242 (inactive). In addition, the compound was called inactive in test [4], in test [5] and in test [3].

For the compound `NCCCC[C@H](N[C@@H](CCc1ccccc1)C(=O)O)C(=O)N1CCC[C@H]1C(=O)O`, in test [7], the red/green cell ratio (normalised) was 1.65 (inactive). The normalised cell number in test [7] (setting [9]) is 0.22; in test [7] (setting [10]), 0.36.

In the case of `CC(C)(C)NC(=O)[C@@H]1CN(Cc2cccnc2)CCN1C[C@@H](O)C[C@@H](Cc1ccccc1)C(=O)N[C@H]1c2ccccc2C[C@H]1O`, the mean signal in test [1] was 283 (inactive). The concentration at half-maximal activity (AC50) in test [4] is 1.32 µM (active).

With `CCCCCCCCCCCCCCCCOP(=O)([O-])OCC[N+](C)(C)C`, in test [7], the red/green cell ratio (normalised) was 0.8 (inactive). The figures for the normalised cell number in test [7] (setting [9]) and in test [7] (setting [10]) were 1.32 and 1.06, respectively.

In the case of `C[n+]1cc2c3c(ccc2c2ccc4cc5c(cc4c21)OCO5)OCO3`, the red/green cell ratio (normalised) in test [7] was 1.2 (inactive). Further, the normalised cell number worked out at 0.84 in test [7] (setting [9]) and 1.01 in test [7] (setting [10]).

For `CN1CCCN=C1COC(=O)C(O)(c1ccccc1)C1CCCCC1` (stereo not given), the red/green cell ratio (normalised) in test [7] is 1.18 (inactive). Moreover, the normalised cell number in test [7] (setting [9]) amounted to 1.21; in test [7] (setting [10]) it was 1.43.

Take `C=CCSCC1Nc2cc(Cl)c(S(N)(=O)=O)cc2S(=O)(=O)N1` (stereo not given): in test [7], the red/green cell ratio (normalised) is 1.09 (inactive). Further, the normalised cell number in test [7] (setting [9]) was 1.09; in test [7] (setting [10]), 1.19.

For `O=c1[nH]cnc2c1ncn2[C@H]1CC[C@@H](CO)O1`, the mean signal in test [1] was 237 (inactive). Also, the compound was called inactive in test [4].

For `CCOc1cc(N)c(Cl)cc1C(=O)NCC1CN(Cc2ccc(F)cc2)CCO1` (stereo not given), the mean signal in test [1] was 261 (inactive). The call in test [4], in test [5], in test [6] and in test [3] was inactive.

On to `CC1(C)S[C@@H]2[C@H](NC(=O)[C@H](N)c3ccccc3)C(=O)N2[C@H]1C(=O)O`, for which, in test [7], the red/green cell ratio (normalised) was 0.91 (inactive). Besides, the normalised cell number was 1.22 in test [7] (setting [9]) and 1.12 in test [7] (setting [10]).

In the case of `Cc1c(O)cccc1C(=O)N[C@@H](CSc1ccccc1)[C@H](O)CN1C[C@H]2CCCC[C@H]2C[C@H]1C(=O)NC(C)(C)C`, the mean signal in test [1] is 243 (inactive). The half-maximal activity concentration (AC50) in test [5] and in test [6] was 20.9 µM (active) in each case.

With `CCCCC(CC)CN=C(N)NC(N)=NCCCCCCN=C(N)NC(N)=NCC(CC)CCCC` (stereo not given), in test [7], the red/green cell ratio (normalised) is 0.85 (inactive). Also, the normalised cell number in test [7] (setting [9]) came out at 1.19; in test [7] (setting [10]), 1.01.

In the case of `O=C1Nc2ccc(Cl)cc2[C@@](C#CC2CC2)(C(F)(F)F)O1`, in test [1], the mean signal was 218 (inactive). Moreover, the compound was classed as inactive in test [5]. The concentration at half-maximal activity (AC50) in test [6] is 29.6 µM (active).

Consider `CC(=O)Oc1ccc(C(c2ccc(OC(C)=O)cc2)c2ccccn2)cc1`, for which the red/green cell ratio (normalised) in test [7] is 0.85 (inactive). Besides, the figures for the normalised cell number in test [7] (setting [9]) and in test [7] (setting [10]) were 1.24 and 1.06, respectively.

As for `C=CCc1ccccc1OCC(O)CNC(C)C` (stereo not given), the red/green cell ratio (normalised) in test [7] is 1 (inactive). Also, the normalised cell number in test [7] (setting [9]) and in test [7] (setting [10]) was 1.2 each time.

Turning to `NCCS`, the red/green cell ratio (normalised) in test [7] was 1.27 (inactive). Further, the normalised cell number was found to be 0.91 in test [7] (setting [9]) and 1.16 in test [7] (setting [10]).

As to `Cc1nccn1CC1CCc2c(c3ccccc3n2C)C1=O` (stereo not given), the mean signal in test [1] is 237 (inactive). In test [5], the result was inactive.

For `O=C(O)c1ccccc1C(=O)Nc1ccc(S(=O)(=O)Nc2nccs2)cc1`, the red/green cell ratio (normalised) in test [7] is 1 (inactive). Also, the values for the normalised cell number in test [7] (setting [9]) and in test [7] (setting [10]) were 1.18 and 1.17, respectively.
